# Experimental data: the supplement of paper PMC11732987, “Enantioselective OTUD7B fragment discovery through chemoproteomics screening and high-throughput optimisation” (Communications Chemistry, 2025)
# Unmarked numbers belong to inactive results.
# Legend:
# Assay in all cases: log2 ratio of Biotin-Ahx-Ub-VS probe labelling (fragment/DMSO); higher = less target engagement (more negative = stronger competition), active = hit call of the paper (q ≤ 0.05, log2 ratio ≤ -1)
# Settings in all cases: compound concentration: 200 uM; treatment time: 3 h
# ALG13 = biological target: T1, ALG13 (UniProt Q9NP73)
# T1 sequence (whole entry): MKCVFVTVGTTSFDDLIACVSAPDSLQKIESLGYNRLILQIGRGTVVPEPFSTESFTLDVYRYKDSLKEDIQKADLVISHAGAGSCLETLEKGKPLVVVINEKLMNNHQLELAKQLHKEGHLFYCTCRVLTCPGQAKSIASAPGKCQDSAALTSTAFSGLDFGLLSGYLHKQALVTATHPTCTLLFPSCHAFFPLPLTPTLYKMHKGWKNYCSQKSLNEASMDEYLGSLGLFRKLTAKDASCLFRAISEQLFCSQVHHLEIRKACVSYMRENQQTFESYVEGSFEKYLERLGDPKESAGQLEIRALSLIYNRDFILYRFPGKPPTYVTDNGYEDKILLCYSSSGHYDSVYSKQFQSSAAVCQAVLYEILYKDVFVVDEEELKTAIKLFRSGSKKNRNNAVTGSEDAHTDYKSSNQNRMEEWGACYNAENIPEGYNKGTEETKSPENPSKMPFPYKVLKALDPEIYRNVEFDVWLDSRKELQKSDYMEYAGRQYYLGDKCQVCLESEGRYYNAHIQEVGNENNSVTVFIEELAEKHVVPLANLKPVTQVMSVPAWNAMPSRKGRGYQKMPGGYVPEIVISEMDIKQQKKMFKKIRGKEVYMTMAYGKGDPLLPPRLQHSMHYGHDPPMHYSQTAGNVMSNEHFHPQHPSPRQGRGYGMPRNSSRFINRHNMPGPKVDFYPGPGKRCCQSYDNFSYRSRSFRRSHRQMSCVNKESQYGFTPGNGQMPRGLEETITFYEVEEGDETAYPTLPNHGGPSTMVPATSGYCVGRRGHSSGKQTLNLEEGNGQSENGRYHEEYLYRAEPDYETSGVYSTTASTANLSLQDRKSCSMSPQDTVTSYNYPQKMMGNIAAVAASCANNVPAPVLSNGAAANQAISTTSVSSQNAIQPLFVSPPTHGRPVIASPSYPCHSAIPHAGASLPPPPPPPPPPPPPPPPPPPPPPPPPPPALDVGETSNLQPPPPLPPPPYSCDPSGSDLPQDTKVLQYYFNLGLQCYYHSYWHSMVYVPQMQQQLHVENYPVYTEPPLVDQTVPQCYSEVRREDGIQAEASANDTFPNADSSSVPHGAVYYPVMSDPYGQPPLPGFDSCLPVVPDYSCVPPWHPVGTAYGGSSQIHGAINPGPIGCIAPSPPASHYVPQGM
# In short: (§1)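 Triplicate samples of HEK293T lysate, 495 µg each, received fragment at 200 µM or vehicle for 3 h, followed by Biotin-Ahx-Ub-VS (0.5 µM final) for 1 h. After NeutrAvidin enrichment of labelled DUBs and LysC/trypsin digestion, peptides were run by diaPASEF LC-MS/MS. The values are average log2 fragment/vehicle ratios from global-median-normalised Spectronaut label-free quantities, tested by unpaired t-test on proteins having ≥2 unique peptides.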
# ATXN3 = ATXN3 (UniProt P54252)
# In short: as §1
# BAP1 = biological target: T2, BAP1 (UniProt Q92560)
# T2 sequence (whole entry): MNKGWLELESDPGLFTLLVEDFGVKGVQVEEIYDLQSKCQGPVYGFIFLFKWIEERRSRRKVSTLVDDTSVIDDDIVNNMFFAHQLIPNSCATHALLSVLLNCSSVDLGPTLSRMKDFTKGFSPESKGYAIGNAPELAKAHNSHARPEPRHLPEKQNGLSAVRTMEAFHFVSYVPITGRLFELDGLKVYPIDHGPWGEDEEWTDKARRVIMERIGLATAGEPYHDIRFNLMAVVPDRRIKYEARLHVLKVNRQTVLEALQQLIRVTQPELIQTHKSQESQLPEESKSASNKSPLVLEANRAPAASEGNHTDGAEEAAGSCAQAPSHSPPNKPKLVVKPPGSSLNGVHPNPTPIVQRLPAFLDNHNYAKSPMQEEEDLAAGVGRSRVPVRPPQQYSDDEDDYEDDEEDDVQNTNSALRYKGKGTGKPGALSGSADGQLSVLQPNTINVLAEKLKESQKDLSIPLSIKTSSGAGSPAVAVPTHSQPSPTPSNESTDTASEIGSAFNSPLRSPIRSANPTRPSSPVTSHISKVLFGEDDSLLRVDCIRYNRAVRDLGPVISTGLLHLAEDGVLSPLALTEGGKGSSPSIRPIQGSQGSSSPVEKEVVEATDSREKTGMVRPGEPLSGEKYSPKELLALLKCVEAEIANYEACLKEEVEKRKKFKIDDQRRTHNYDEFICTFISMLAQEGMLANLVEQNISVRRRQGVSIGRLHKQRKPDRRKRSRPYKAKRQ
# In short: as §1
# EIF3F = EIF3F (UniProt O00303)
# In short: as §1
# EIF3H = EIF3H (UniProt O15372)
# In short: as §1
# FAM105A = biological target: T3, FAM105A (UniProt Q9NUU6)
# T3 sequence (whole entry): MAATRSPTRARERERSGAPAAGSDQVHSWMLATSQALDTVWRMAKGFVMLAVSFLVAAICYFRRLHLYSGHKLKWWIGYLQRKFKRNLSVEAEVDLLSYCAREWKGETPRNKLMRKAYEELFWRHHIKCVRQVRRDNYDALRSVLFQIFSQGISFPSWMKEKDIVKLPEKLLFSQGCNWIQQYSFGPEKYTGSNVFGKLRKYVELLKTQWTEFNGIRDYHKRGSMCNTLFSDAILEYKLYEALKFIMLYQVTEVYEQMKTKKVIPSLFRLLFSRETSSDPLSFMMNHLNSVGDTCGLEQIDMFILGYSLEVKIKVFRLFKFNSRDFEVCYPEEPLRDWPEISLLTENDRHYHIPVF
# In short: as §1
# OTUB1 = OTUB1 (UniProt Q96FW1)
# In short: as §1
# OTUD4 = biological target: T4, OTUD4 (UniProt Q01804)
# T4 sequence (whole entry): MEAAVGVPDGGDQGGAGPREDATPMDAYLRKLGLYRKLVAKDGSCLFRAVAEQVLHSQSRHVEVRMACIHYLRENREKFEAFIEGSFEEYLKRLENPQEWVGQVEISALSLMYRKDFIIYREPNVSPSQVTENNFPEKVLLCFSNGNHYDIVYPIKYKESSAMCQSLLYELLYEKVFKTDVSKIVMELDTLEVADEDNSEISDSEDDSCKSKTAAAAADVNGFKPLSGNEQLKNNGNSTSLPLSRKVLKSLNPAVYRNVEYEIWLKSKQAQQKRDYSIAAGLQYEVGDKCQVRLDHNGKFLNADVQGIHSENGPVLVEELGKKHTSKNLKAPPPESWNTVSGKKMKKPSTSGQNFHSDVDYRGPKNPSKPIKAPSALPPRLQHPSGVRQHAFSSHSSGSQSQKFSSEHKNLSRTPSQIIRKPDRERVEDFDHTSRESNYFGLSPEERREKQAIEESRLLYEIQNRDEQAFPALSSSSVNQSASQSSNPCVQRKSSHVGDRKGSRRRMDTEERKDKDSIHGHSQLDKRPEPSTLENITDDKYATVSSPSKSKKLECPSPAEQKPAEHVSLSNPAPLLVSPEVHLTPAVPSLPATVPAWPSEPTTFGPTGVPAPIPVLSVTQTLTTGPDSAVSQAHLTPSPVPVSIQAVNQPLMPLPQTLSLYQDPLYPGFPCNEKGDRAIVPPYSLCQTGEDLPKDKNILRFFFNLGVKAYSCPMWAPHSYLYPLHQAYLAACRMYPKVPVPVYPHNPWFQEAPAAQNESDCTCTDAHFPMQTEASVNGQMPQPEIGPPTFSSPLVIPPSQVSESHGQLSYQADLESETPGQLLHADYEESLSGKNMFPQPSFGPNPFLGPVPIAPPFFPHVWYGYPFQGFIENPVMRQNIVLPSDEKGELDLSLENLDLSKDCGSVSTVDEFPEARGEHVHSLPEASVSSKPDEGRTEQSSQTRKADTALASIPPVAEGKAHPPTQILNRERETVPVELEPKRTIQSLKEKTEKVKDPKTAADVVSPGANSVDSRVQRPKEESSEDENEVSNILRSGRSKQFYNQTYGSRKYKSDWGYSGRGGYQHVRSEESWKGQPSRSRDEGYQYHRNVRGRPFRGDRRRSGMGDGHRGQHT
# In short: as §1
# OTUD5 = biological target: T5, OTUD5 (UniProt Q96G74)
# T5 sequence (whole entry): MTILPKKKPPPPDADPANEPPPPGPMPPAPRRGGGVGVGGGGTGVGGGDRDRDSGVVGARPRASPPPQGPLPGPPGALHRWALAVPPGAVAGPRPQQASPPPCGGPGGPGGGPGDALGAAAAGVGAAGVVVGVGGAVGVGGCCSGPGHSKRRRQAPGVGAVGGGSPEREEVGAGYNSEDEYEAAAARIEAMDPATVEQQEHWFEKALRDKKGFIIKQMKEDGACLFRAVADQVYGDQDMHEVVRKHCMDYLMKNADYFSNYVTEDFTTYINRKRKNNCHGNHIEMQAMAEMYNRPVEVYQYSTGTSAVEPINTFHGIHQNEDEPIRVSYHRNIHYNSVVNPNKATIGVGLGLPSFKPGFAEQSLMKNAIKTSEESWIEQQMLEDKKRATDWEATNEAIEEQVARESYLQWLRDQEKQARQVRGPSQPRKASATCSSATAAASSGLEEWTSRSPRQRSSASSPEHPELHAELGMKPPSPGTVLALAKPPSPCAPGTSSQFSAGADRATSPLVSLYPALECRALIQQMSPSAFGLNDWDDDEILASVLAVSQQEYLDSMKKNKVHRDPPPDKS
# In short: as §1
# Chain of OTUB1 (Q96FW1 whole entry): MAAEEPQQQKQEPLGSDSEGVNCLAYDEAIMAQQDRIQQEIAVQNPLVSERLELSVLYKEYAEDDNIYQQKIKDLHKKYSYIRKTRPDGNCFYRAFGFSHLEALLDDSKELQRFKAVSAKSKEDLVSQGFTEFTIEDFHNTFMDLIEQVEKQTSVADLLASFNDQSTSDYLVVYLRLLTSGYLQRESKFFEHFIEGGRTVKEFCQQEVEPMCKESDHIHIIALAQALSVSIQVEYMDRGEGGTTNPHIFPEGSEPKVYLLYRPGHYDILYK
# Chain of EIF3H (O15372 whole entry): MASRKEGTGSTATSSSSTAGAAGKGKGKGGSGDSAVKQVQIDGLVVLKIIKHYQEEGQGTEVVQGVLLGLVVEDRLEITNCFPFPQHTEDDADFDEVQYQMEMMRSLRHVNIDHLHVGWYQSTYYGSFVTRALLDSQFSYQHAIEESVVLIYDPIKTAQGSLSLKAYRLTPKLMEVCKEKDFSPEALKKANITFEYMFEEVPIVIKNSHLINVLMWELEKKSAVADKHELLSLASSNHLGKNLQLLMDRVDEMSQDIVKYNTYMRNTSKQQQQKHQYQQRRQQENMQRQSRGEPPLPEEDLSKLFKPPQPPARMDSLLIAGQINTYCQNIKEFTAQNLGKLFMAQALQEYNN
# Chain of EIF3F (O00303 whole entry): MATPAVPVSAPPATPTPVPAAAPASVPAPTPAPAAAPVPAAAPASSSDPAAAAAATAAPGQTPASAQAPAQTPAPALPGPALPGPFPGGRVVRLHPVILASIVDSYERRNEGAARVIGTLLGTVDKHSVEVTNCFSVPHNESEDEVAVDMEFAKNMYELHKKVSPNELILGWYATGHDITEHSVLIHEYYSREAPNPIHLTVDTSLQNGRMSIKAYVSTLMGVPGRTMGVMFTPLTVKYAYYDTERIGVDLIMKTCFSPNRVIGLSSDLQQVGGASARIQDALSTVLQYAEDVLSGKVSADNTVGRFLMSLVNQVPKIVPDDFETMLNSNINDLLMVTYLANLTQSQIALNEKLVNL
# Chain of ATXN3 (P54252 whole entry): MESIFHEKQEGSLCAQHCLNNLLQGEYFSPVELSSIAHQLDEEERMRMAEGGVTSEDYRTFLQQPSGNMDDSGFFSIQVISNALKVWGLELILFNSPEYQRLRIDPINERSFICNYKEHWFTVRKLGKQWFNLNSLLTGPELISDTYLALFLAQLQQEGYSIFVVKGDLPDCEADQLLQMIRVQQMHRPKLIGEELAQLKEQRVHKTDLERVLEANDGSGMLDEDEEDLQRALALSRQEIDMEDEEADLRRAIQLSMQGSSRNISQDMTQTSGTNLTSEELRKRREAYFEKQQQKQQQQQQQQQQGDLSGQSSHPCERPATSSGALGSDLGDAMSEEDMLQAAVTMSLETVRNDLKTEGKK
smiles,measurement,setting,value
O=C(CCl)NCCC1COCCO1 (centres undefined),log2 ratio of Biotin-Ahx-Ub-VS probe labelling,ALG13,-0.267
same,log2 ratio of Biotin-Ahx-Ub-VS probe labelling,ATXN3,-0.282
same,log2 ratio of Biotin-Ahx-Ub-VS probe labelling,BAP1,-1.01 (active)
same,log2 ratio of Biotin-Ahx-Ub-VS probe labelling,EIF3F,-0.44
same,log2 ratio of Biotin-Ahx-Ub-VS probe labelling,EIF3H,0.24
same,log2 ratio of Biotin-Ahx-Ub-VS probe labelling,FAM105A,-0.278
same,log2 ratio of Biotin-Ahx-Ub-VS probe labelling,OTUB1,-0.233
same,log2 ratio of Biotin-Ahx-Ub-VS probe labelling,OTUD4,-0.214
same,log2 ratio of Biotin-Ahx-Ub-VS probe labelling,OTUD5,-0.165
